Test results reported in PubChem BioAssay AID504847 (National Center for Advancing Translational Sciences (NCATS), 2011).
In all, about 400,000 compounds went through this assay and about 3,700 (0.93%) were called active. Not shown: some 3% with an inconclusive outcome. The full list was thinned out, with actives kept by preference. Some compounds were tested as several samples or in several runs, with calls that do not always agree. Values without a mark were called inactive. Calls come from the whole dose curve; as a rule, active = well fitted inhibition curve with a large enough effect; inconclusive = small, poorly fitted or top-dose-only effect, or another doubt; inactive = no such curve, though single readings can be large or run the other way.

target: Vitamin D3 receptor (Homo sapiens) (UniProt P11473); experiment: Inhibitors of the vitamin D receptor (VDR): qHTS; conditions: VDR-SRC2-3 peptide fluorescence polarization, 2 h; max response, negative = inhibition: hits give low values
Procedure, shortened: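 Fluorescence polarization assay of small-molecule disruption of VDR binding to coregulator peptide SRC2-3. Compounds and controls pin-transferred, then read after 2 h incubation at ambient room temperature.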
% is set by controls: 0 for no effect and ±100 for the full control effect; potency is the fitted concentration of half-maximal effect.

Vitamin D3 receptor (Homo sapiens), sequence (P11473 whole entry, looked up): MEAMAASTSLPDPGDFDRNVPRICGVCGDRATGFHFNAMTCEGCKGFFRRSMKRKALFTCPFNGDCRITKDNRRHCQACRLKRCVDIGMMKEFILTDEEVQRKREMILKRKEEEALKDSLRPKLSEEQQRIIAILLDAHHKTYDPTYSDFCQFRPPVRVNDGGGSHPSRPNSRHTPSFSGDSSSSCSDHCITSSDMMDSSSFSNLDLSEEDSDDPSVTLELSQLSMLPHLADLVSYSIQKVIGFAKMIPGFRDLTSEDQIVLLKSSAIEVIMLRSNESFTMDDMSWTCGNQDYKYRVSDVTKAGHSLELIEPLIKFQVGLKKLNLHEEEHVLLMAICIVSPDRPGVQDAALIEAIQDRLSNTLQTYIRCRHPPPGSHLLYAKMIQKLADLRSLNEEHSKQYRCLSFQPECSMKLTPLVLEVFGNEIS

| SMILES | max response, negative = inhibition | Potency |
| --- | --- | --- |
| CCOC(=O)c1c(C)n(S(=O)(=O)c2ccc(C)cc2C)c2ccc(NS(=O)(=O)c3ccc(C)cc3C)cc12 | -7.13% |  |
| Nc1ccc2[nH]c(=S)sc2c1 |  | 28.2 µM (active) |
| C=C(C(C)=O)C(O)c1cccs1 (stereo not drawn) | -7.76% |  |
| Cc1ccccc1CSc1nc2c([nH]c3ccccc32)c(=O)n1C | 2.18% |  |
| O=C(NCCCc1ccccc1)c1ccc2c(c1)sc1nc(-c3ccc(F)cc3)cn12 | 9.26% |  |
| O=C(O)c1ccccc1CSc1nc2ccccc2s1 |  | 89.1 µM (active) |
| Cc1ccc(C(=O)COC(=O)C(Cc2c[nH]c3ccccc23)NC(=O)c2ccc(Br)cc2)cc1 (stereo not drawn) | 6.05% |  |
| C=C(C)C1CC=C(CO)CC1 (stereo not drawn) | 1.87% |  |
| CC(Sc1nnnn1C)C(=O)NC(=O)NC1CCCCC1 (stereo not drawn) | 15% |  |
| COc1cccc(C(=O)CC(=O)C(=O)Nc2ccc([N+](=O)[O-])cc2C)c1 | -6.66% |  |
| COC(=O)/C=C\C(=O)Nc1cccc([N+](=O)[O-])c1 |  | 22.4 µM (active) |
| CCOc1ccc(N(CC)C(=O)c2noc3c2COc2ccc(C)cc2-3)cc1 | 8.55% |  |
| COc1ccc(Br)cc1C1C2C=CCC(C)C2C(=O)N1Cc1ccccc1 (stereo not drawn) | -6.47% |  |
| CCOC(=O)c1cc(NC(=O)c2ccc(F)cc2)c(=O)n2c1oc1ccccc12 | 4.45% |  |
| Cc1cc(NC(=O)C2CCC(CNS(=O)(=O)c3ccc(Br)s3)CC2)ccc1Br (stereo not drawn) | -18% |  |
| Oc1cc(O)c2c(c1)OC(c1ccc(O)c(O)c1)C(O)C2 (stereo not drawn) | -19.6% | 35.5 µM (active) |
| Cc1cc(Cl)ccc1OCC(=O)N(Cc1ccc(N(C)C)cc1)C1CCS(=O)(=O)C1 (stereo not drawn) | 9.26% |  |
| CCNCCC(=O)N1c2ccccc2Sc2ccc(NC(=O)OCC)cc21 | -7.06% |  |
| COc1ccc(Nc2nc(-c3cccnc3)nc3ccccc23)cn1 |  | 70.8 µM (active) |
| COc1ccc(C2CC(=O)Nc3c2c(=O)nc2c(C)cccn32)cc1OC (stereo not drawn) | 12.4% |  |
| CCCCOc1ccc(Cn2c(=O)oc3ccc(C)cc32)cc1OC | -6.99% |  |
| CC1OC(OCC2OC(Oc3c(-c4ccc(O)c(O)c4)oc4cc(O)cc(O)c4c3=O)C(O)C(O)C2O)[C@@H](O)C(O)C1O (stereo partly drawn) | -0.0788% |  |
| COc1cc(Cl)c(C)cc1NC(=O)CCc1nc2cccnc2n1Cc1cccs1 | 3.57% |  |

| SMILES | max response, negative = inhibition | Potency |
| --- | --- | --- |
| CN(C(=O)CSc1nc2ccc(NC(=O)COc3ccccc3)cc2s1)c1ccccc1 | 3.21% |  |
| O=C(/C(=C/c1cccc(Cl)c1)c1nc2ccccc2[nH]1)c1ccccc1 |  | 79.4 µM (active) |
| CCn1cc(C(=O)NCc2ccc(C)cc2)c(=O)c2cc(S(=O)(=O)N3CCc4ccccc4C3)ccc21 | -10.3% |  |
| CCOC(=O)C1(CCOC)CCN(Cc2cc3ccccc3s2)CC1 |  | 44.7 µM (active) |
| COCCNC(=O)CSc1c(C)cnc2c1c(=O)n(C)c(=O)n2C | 8.06% |  |
| CCc1ccc(NC(=O)C2CCCN2S(=O)(=O)c2ccc3nc(-c4ccccc4)[nH]c3c2)cc1 (stereo not drawn) | 14.5% |  |
| O=C(Nc1cccc(Cl)c1)c1csnn1 | -5.14% |  |
| CC(C)[C@@H](NC(=O)OC(C)(C)C)C(=O)NCC1CCC(C(=O)N[C@@H](Cc2ccccc2)C(=O)O)CC1 (stereo partly drawn) | -5.18% |  |
| Cc1[nH]c(=O)c(C(=O)/C=C/c2ccccc2)c2c1CCCC2 | -23.7% |  |
| CC(CNC(=O)Cn1cnc2c(OCc3ccccc3)ncnc21)c1ccccc1 (stereo not drawn) | -7.14% |  |
| COC(=O)c1ccc(NC(=O)CSc2n[nH]c(-c3ccccc3)n2)cc1 | 9.27% |  |
| O=C(c1cnn(-c2ccc(F)cc2)c1-n1cccc1)N1CCN(c2ccc(F)cc2)CC1 | -3.32% |  |
| O=C(COC(=O)Cc1ccc(F)cc1)Nc1cc(S(=O)(=O)N2CCOCC2)ccc1N1CCCC1 | 2.6% |  |
| COc1ccc(-c2nc3nc(C)cc(C)n3c2Nc2c(C)cccc2C)cc1 | -18.2% |  |
| O=C(NNC1CC(=O)N(c2cccc(Cl)c2)C1=O)c1cccnc1 (stereo not drawn) | 4.73% |  |
| Cc1ccc(C(=O)Nc2ccc(OCc3cc(=O)n4c(C)csc4n3)cc2)cc1 | -1.83% |  |
| COc1ccc(N=C2C=CC(=O)O2)cc1 |  | 79.4 µM (active) |
| CO[C@@]12[C@@H](COC(N)=O)C3=C(C(=O)C(C)=C(N)C3=O)N1C[C@@H]1N[C@@H]12 | 1.74% |  |
| Cc1[nH][nH]c(=O)c1C(c1ccc(-c2ccc(Cl)cc2)o1)c1c(C)[nH][nH]c1=O |  | 79.4 µM (active) |
| COc1ccccc1N1CCN(c2ncnc3sc(C)c(-c4ccccc4)c23)CC1 | 9.44% |  |
| O=c1[nH]c(SCc2cccc(F)c2)nc2ccccc12 | -6.23% |  |
| CCOC(=O)c1c(NC(=O)COc2cc(C)ccc2C(C)C)sc(C)c1C |  | 39.8 µM (active) |
| Cc1cccc(-n2ccnc2SCC(=O)Nc2cccc3ccccc23)c1C | 21% |  |

| SMILES | max response, negative = inhibition | Potency |
| --- | --- | --- |
| COc1ccc(CS(=O)/C(Cl)=C(/Cl)C(=O)Nc2ccc(OC)nc2)cc1 (stereo not drawn) |  | 20 µM (active) |
| COc1ccc(NS(=O)(=O)c2ccc(N3CCOCC3)c(NC(=O)/C=C/C(=O)O)c2)cc1 | 1.49% |  |
| O=C(O)c1ccc(CSc2nc3cccnc3n2Cc2cccc(F)c2)cc1 | 9.37% |  |
| CCOc1ccc(NC(=O)c2c(NCc3cccc(OC)c3OC)sc3c2CCC3)cc1 | -0.323% |  |
| CCCCCn1c(CCCNC(=O)c2ccccc2OC)nc2ccccc21 | 10.5% |  |
| Cc1ccc(C)c(N2CCN(C(c3ccccc3)c3nnc(-c4ccccc4)o3)CC2)c1 (stereo not drawn) | 0% |  |
| CCOc1ccc(NC(=O)C2CCN(S(=O)(=O)c3cc(-c4noc(C)n4)ccc3C)CC2)cc1 | 15.5% |  |
| Cc1ccc(NC(=O)CSc2nc3c([nH]c4ccccc43)c(=O)n2-c2ccccc2)c(C)c1 | 3.26% |  |
| COc1ccc(-c2cc(C(=O)NC(Cc3c[nH]c4ccccc34)C(=O)O)c(C)o2)cc1OC (stereo not drawn) |  | 44.7 µM (active) |
| Cc1nc(-c2ccccc2)sc1C(=O)/C=C/c1ccccc1 |  | 79.4 µM (active) |
| COc1ccc(N2CCN(c3nc(-c4ccccc4F)nc4ccccc34)CC2)cc1 | 21.1% |  |
| CC1=C(c2ccc(F)cc2)S(=O)(=O)N=C1N1CCC(C(=O)NCCc2ccccc2C)CC1 | 9.29% |  |
| CCCCN1C(=O)/C(=C(/C#N)C(N)=O)c2ccccc21 |  | 50.1 µM (active) |
| Cc1ccccc1NC(=O)c1c(NC(=O)c2ccccc2F)sc2c1CCC(C)C2 (stereo not drawn) | -12.5% |  |
| CCCCC(=O)NC(c1ccc(OC)c(OC)c1)c1ccc2cccnc2c1O (stereo not drawn) | 6.08% |  |
| Cc1ccc(SC(CC(=O)c2ccc(C(C)(C)C)cc2)C(=O)O)cc1 (stereo not drawn) |  | 20 µM (active) |
| CCN1CCN(c2cc(C)c3cc(NC(=O)c4cc(Cl)ccc4OC)ccc3n2)CC1 | -8.13% |  |
| N#Cc1c(C(F)(F)F)cc(-c2ccc(Cl)cc2)nc1SCC(=O)O | -2.18% |  |
| CN(C)c1nccc(NCc2ccccc2)c1C#N | 28.6% |  |
| Cc1cccc(CS(=O)(=O)c2ncc(Cl)c(C(=O)Nc3ccc(F)cc3)n2)c1 |  | 50.1 µM (active) |
| C#CC(C)(CC)NC(=O)Cn1nnc(-c2ccc(OCc3c(F)cccc3Cl)cc2)n1 (stereo not drawn) | 15.5% |  |
| Cc1ccc(NC(=O)CN2CCC(C(N)=O)CC2)cc1[N+](=O)[O-] | -4.1% |  |
| N#Cc1c(N2CCCCC2)nc(N)c2c(N)nc(SCC(=O)O)cc12 |  | 50.1 µM (active) |

| SMILES | max response, negative = inhibition | Potency |
| --- | --- | --- |
| CC(C)c1ccc(NC(=S)NNc2ccc(Cl)c(C(=O)O)c2)cc1 |  | 39.8 µM (active) |
| O=C(NC1=CC(=O)c2ccccc2C1=O)c1ccccc1 |  | 11.2 µM (active) |
| CCC(=O)Nc1cccc(C(=O)OCc2cc(=O)n3nc(CC)sc3n2)c1 | 7.59% |  |
| O=S(=O)(c1cccc(C(F)(F)F)c1)N1CCN(c2nc(-c3cccs3)nc3ccccc23)CC1 | 3.96% |  |
| Cc1cc(-c2ccc(C)c(S(=O)(=O)N3c4ccccc4CC3C)c2)on1 (stereo not drawn) | 9.78% |  |
| COc1cc(C(=O)Nc2ccc(-n3c(C)nc4ccccc4c3=O)cc2)cc(OC)c1OC | -3.22% |  |
| Cc1cnc(CNc2nc(-c3cccnc3)nc3ccccc23)cn1 | -20.5% |  |
| COc1cc(C(=O)Nc2ccc(OCc3cc(=O)n4ccc(C)cc4n3)cc2)cc(OC)c1OC | 15.3% |  |
| COCCn1c(=O)c(-c2cc(F)cc(F)c2)nc2cnc(N3CCNCC3)nc21 | -11.9% |  |
| O=C(/C=C/Sc1ncn[nH]1)c1ccc(Cl)cc1 |  | 39.8 µM (active) |
| CCOc1ccc(N(CC)C(=O)c2cc3c(=O)oc4ccccc4c3s2)cc1 | -18% |  |
| Cc1cc(C)cc(Oc2nc3c(C)cccn3c(=O)c2/C=C(\C#N)C(=O)NC2CCS(=O)(=O)C2)c1 (stereo not drawn) |  | 20 µM (active) |
| Cc1ccc(O)c(NC(=O)c2cc(-c3ccc(F)cc3)no2)c1 | 12% |  |
| COc1ccccc1N1CCN(C(CNC(=O)C(=O)NCc2ccc(C)cc2)c2cccnc2)CC1 (stereo not drawn) | 1.11% |  |
| CCCCCCCC1=Cc2ccc(F)cc2C(C(C(=O)OC)C(=O)OC)N1C(=O)OC (stereo not drawn) | 2.51% |  |
| CCCCCCCCCc1ccc(OCCOCCOCCOCCOCCOCCOCCOCCOCCO)cc1 | 1.96% |  |
| Cc1ccc(-n2c(=O)c3cccnc3n2CC(=O)Nc2ccccc2C(F)(F)F)cc1C | 10.3% |  |
| CCOc1ccc(CNC(=O)c2cc(=O)[nH]c3ccc(S(=O)(=O)N4CCCCC4)cc23)cc1 | 6.6% |  |
| CCC(=O)N1N=C(c2ccc(OC)cc2)CC1c1cn(-c2ccccc2)nc1-c1cccs1 (stereo not drawn) | -4.57% |  |
| CC/C(O)=N\S(=O)(=O)c1ccc(N=NN(C)C)cc1 | 15.8% |  |
| CCCCn1c(=O)c2oc3ccccc3c2n(CC(=O)Nc2ccccc2OC)c1=O | 4.96% |  |
| CCOc1ccccc1CNC(=O)c1cnc2c(-c3ccc(OCC)c(OCC)c3)c(C)nn2c1C | 12.6% |  |
| CN(C)S(=O)(=O)N1CCN(c2ccc([N+](=O)[O-])cc2)CC1 | -2.16% |  |
